This is a sample that favours compounds with a hit; in the whole collection about 17% have one here.
ClpP mod = qHTS Assay for Activators of ClpP | ATP-dependent Clp protease proteolytic subunit (Bacillus subtilis (strain 168)), P80244 | purified B. subtilis ClpP, FRET peptide cleavage, 20 min | Potency, µM (doses to about 57.5 µM), without a hit: top-dose activity change, negative = active | 1.9% of 340,000 active | AID 651965, 2013; active means well fitted falling curve with a large enough effect; inconclusive means small, poorly fitted or top-dose-only effect; inactive means no such curve, though single readings can be large or run the other way; further: the source files actives as falling curves though it sought activators and does not explain the sign; nearly all actives have a fitted effect of over 65% in size
Target sequence (P80244 whole entry, looked up): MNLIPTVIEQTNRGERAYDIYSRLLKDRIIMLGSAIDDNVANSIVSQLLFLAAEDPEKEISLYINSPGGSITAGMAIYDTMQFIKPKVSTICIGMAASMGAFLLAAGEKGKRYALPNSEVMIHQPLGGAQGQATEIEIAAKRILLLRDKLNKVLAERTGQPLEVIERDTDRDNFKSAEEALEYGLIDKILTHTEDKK
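ClpP 10 microg/mL final, pH 8 Tris/KCl buffer with BSA, glycerol, Tween-20; compound pinned in; FRET-FV substrate; RT 20 min; Ex320/Em430; ΔFRET vs ADEP 5.8 microM, DMSO, no enzyme.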
DT40 TDP1 no CPT = qHTS for Inhibitors of human tyrosyl-DNA phosphodiesterase 1 (TDP1): qHTS in cells in absence of CPT | DT40 Tdp1-/- hTDP1 cells, no CPT, ATP luminescence, 48 h | Potency, µM (highest dose often 46.2 µM), without a hit: at the top dose activity change, negative = growth inhibition, hits mostly inhibitors | 15% of 420,000 active | AID 686978, 2013; further: on the % scale 0 is the no-effect control and ±100 the full control effect; nearly all actives have a fitted effect of over 55% in size
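DT40 Tdp1-/-;hTDP1 cells, no CPT (DMSO vehicle only), 400 cells/well; compounds pin-transferred; ≥48 hr, 37 °C; CellTiter-Glo 30 min RT dark, luminescence read.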
TDP1 cell CPT = DT40-hTDP1 cell growth loss with CPT; AID 686979; Potency, µM (titrated, usually from 46.2 µM), inactives show top-dose activity change, negative = growth inhibition, hits mostly inhibitors; 12% of 420,000 active; chicken DT40 Tdp1-/-;hTDP1 cells + 20 nM CPT, ATP luminescence, 48 h; further: on the % scale 0 is the no-effect control and ±100 the full control effect; nearly all actives have a fitted effect of over 55% in size
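Chicken DT40 Tdp1-/- cells stably complemented with human TDP1 were seeded at 400 cells/well in medium containing 20 nM camptothecin, exposed to pin-transferred compounds, and grown at 37 °C for at least 48 hr. Viability was read as ATP luminescence.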
TDP1 block = blocks human tyrosyl-DNA phosphodiesterase 1 | recombinant TDP1, AlphaScreen DNA substrate cleavage | Potency, µM (titrated, usually from 130 µM), for inactives: top-dose activity change, negative = inhibition, hits mostly inhibitors | 0.28% of 350,000 active | AID 485290; further: on the % scale 0 is the no-effect control and ±100 the full control effect; nearly all actives have a fitted effect of over 40% in size
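Enzyme-compound mixtures sat 15 min at room temperature, followed by a 5 min reaction with 15 nM final substrate and 10 min with AlphaScreen beads. Recombinant human Tdp1 was used at 1 nM final.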
* hit, by the source's call; ? = inconclusive; . = not tested or not shown; [ ] = another dose, or the depositor's remark. Unless noted, the call rests on the fitted dose curve; in most records, active means well fitted curve in the direction sought with a large enough effect; inconclusive means small, poorly fitted or top-dose-only effect, or another doubt; inactive means no such curve, though single readings can be large; an effect the other way counts as inactive or inconclusive. Potency means the concentration at half of the fitted maximal effect.

SMILES	ClpP mod	DT40 TDP1 no CPT	TDP1 cell CPT	TDP1 block
Cc1ccc(C23CC4CC(CC(NC(=O)NCCN(C)C)(C4)C2)C3)cc1	0.9%	23.1µM*	?	-0.9%
COC(=O)CNC(c1ccccc1)c1cc(Br)ccc1NC(=O)OCc1ccccc1 (centres undefined)	-1.5%	?	-18.7%	0.0%
CCOC(=O)C1=CCN(S(=O)(=O)c2cccc(Cl)c2)C1c1ccccc1 (centres undefined)	-6.9%	?	?	.
O=S(=O)(c1ccc(Br)cc1)c1nnn2c1nc(NCc1cccs1)c1sccc12	28.2µM*	?	?	-5.1%
CN1CCN(c2nc(-c3ccc(Cl)cc3)nc3ccccc23)CC1	1.0%	16.4µM*	?	.
COc1ccccc1NC(=O)CSc1nnnn1-c1ccc(F)cc1	-2.8%	-23.9%	-8.3%	4.3%
Nc1nc(N2CCN(c3ccccn3)CC2)nc2ccccc12	-11.5%	?	-27.5%	.
O=C(C1=C[C@@H](c2ccccc2)C[C@@H](OCCCCO)O1)N1CCN(Cc2ccc3c(c2)OCO3)CC1	-2.2%	?	?	2.6%
CCOC(=O)C1CCN(C(c2ccc(OCC)cc2)c2c(O)cc(C)n(CCOC)c2=O)CC1 (centres undefined)	-1.2%	-13.7%	-9.6%	-5.4%
CC1=C(C(=O)OCc2ccccc2)C(c2ccc3c(c2)OCO3)NC(=O)N1CCCC(=O)O (centres undefined)	-0.1%	0.146µM*	?	.
CCOc1ccc(C(=O)Nc2cccc(C(=O)OCc3cc(=O)n4cc(C)sc4n3)c2)cc1	-5.7%	-4.0%	4.1%	-3.8%
N#C/C(C(=O)c1ccccc1)=C1/SC=C(N)N1c1ccccc1	.	.	.	6.6%
CCN(CC(=O)Nc1cc(Cl)ccc1C)CC(=O)NC1CC1	2.1%	-11.5%	3.0%	.
COc1ccccc1CNC(=O)C[C@H]1CC[C@@H]2[C@H](COC[C@H](O)CN2Cc2ccc3c(c2)OCO3)O1	-1.8%	?	?	.
COc1ccc(-c2c(C)nn3c4c(cnc23)C(=O)CC(c2ccccc2)C4)cc1 (centres undefined)	0.3%	10.7%	-7.0%	5.8%
Cc1cc(C)cc(Nc2nc3c(S(=O)(=O)c4cccc(Cl)c4)nnn3c3ccsc23)c1	-3.9%	2.2%	-12.8%	2.6%
COC(=O)c1ccc(-c2ccc(/C=N/N3C(=O)C4C5C=CC(C6CC56)C4C3=O)o2)cc1 (centres undefined)	0.7%	18.4µM*	?	3.4%
COc1cc(C=O)ccc1OCCOCCOc1ccc(Cl)cc1Cl	-4.5%	14.6µM*	?	.
Cc1c(Cl)cccc1-c1ccc(C(=O)N2CCN(c3ccc([N+](=O)[O-])cc3)CC2)o1	1.0%	25.9µM*	?	5.7%
Cc1ccc(N2CC(C(=O)OCC(=O)Nc3ccc(Cl)cc3)CC2=O)cc1 (centres undefined)	1.5%	8.5%	-0.7%	0.6%
c1cncc(CNCc2ccco2)c1	-0.6%	3.9%	-8.1%	.
O=S1(=O)N=C(Oc2ccccc2Br)c2ccccc21	.	.	.	3.3%
c1ccc(CNc2nc3ccccc3c3nc(-c4ccccc4)nn23)cc1	25.1µM*	2.59µM*	?	3.9%
Fc1ccccc1COc1ccc(/C=N/NC(=S)NCc2ccccc2)cc1	57.2%	13µM*	11.6µM*	5.0%
O=C(Cc1ccc(F)cc1)Nc1nnc(-c2ccc(F)cc2)o1	-5.4%	?	23.1µM*	0.5%
SMILES	ClpP mod	DT40 TDP1 no CPT	TDP1 cell CPT	TDP1 block
COc1ccc(C2CC(C(F)(F)F)n3nc(C(=O)NCc4c(C)nn(C)c4C)c(Cl)c3N2)cc1 (centres undefined)	-1.1%	5.17µM*	1.3µM*	2.4%
CCCCCCn1c(=O)n2n(c1=O)C[C@]1(OC(=O)NCc3ccccc3F)CN(S(=O)(=O)c3ccc(C)cc3)C[C@]1(O)C2	-1.0%	14.6µM*	?	.
Oc1c(Br)cc(Br)cc1/C=N/Nc1ccc(Cl)nn1	.	2.91µM*	?	.
CCCn1c2ccccc2c2cnn(CC(=O)NCCOC)c(=O)c21	3.0%	-14.9%	-18.8%	.
O=C(NCc1ccc(Cl)cc1)c1ccc(Cn2c(=O)c3cccn3c3cccnc32)cc1	-7.2%	8.8%	8.4%	-5.1%
COC(=O)c1ccc(NC(C)C(=O)OC)c([N+](=O)[O-])c1 (centres undefined)	-1.5%	4.3%	0.5%	-5.5%
O=c1[nH]c2ccccc2c(O)c1O	-1.6%	5.8µM*	8.2µM*	-3.8%
Cc1ccc(NC(=O)c2nc[nH]c2C(=O)NCCCNC(=O)c2[nH]cnc2C(=O)Nc2ccc(C)cc2)cc1	1.1%	?	16.4µM*	-5.8%
O=C(O)C1(c2ccccc2)CCN(S(=O)(=O)c2cccc(Cl)c2)CC1	.	-4.7%	-1.0%	5.2%
Cc1ccc(C)c(OCCCC(=O)Nc2ccccc2C(N)=O)c1	-4.4%	16.4µM*	?	-2.5%
C=CCc1cccc(/C=C/c2cc(=O)c3ccccc3[nH]2)c1O	-4.5%	7.31µM*	7.31µM*	2.6%
COc1ccccc1CNC(=O)C(C)Sc1ccc(C)cc1 (centres undefined)	.	25.9µM*	-3.2%	0.0%
CN(C)S(=O)(=O)N1CCN(c2ccc([N+](=O)[O-])c(N3CCCCC3)c2)CC1	.	10.3µM*	-26.4%	3.6%
CC/C(=N/NC(=O)c1ccc2c(c1)OCO2)c1ccccc1O	23.8%	3.66µM*	6.51µM*	.
CC1CN(C(=O)CCc2ccccc2)C(C)CN1C(=O)CCc1ccccc1 (centres undefined)	-4.2%	23.1µM*	?	1.9%
Cc1ccc(S(=O)(=O)/C(=C/Cl)NC(=O)c2ccccc2)cc1	-2.3%	14.6µM*	18.4µM*	5.6%
COc1ccc(C(CNC(=O)c2oc3ccc(F)cc3c2C)N2CCCCC2)cc1 (centres undefined)	-1.2%	?	?	1.3%
NC(=O)CSc1nnc(-c2cc(-c3cccs3)nc3ccccc23)o1	25.1µM*	?	-16.1%	-1.1%
CCCCC(CC)CNC(=O)Cc1ccc(-n2c(=O)[nH]c3ccccc3c2=O)cc1 (centres undefined)	?	?	?	-4.4%
COc1cc(/C=C2\SC(=S)N(CCC(=O)NC3CCCC3)C2=O)cc(OC)c1OC	.	?	?	2.6%[0.0935 µM]
O=C(Nc1ccc(CN2CCOCC2)cc1)c1ccc(-c2cc(Cl)ccc2Cl)o1	?	23.1µM*	?	6.7%
O=C(O)c1cccc(-n2cccc2/C=C2\SC(=O)N(Cc3ccccc3F)C2=O)c1	-6.1%	?	-25.7%	8.91µM*
CC(=O)Nc1ccc(S(=O)(=O)N2CCC(c3ccncc3)CC2)cc1	-4.0%	2.59µM*	5.17µM*	4.4%
Cc1ccc(-c2cc(C(=O)Nc3ccccc3C)c3ccccc3n2)o1	?	18.4µM*	?	-5.0%
Cc1cc(Nc2nnnn2-c2ccccc2)n(-c2ccccc2)n1	-0.6%	-15.7%	?	3.8%
Cc1ccc(NC(=O)c2c(O)c3ccccc3n(C)c2=O)nc1	3.7%	20.6µM*	?	0.0%
CC(C)CC(=O)N1CCN(S(=O)(=O)c2ccc(C3CCCCC3)cc2)CC1	0.1%	11.6µM*	20.6µM*	0.3%
COc1cc(/C=C2\SC(=O)N(CCNC(=O)c3cnc(C)cn3)C2=O)cc(OC)c1OC	1.5%	18.4µM*	?	.

Bioassay records from PubChem BioAssay.
